Source: PubChem BioAssay (National Center for Advancing Translational Sciences (NCATS))
VDR inhibitor – Inhibitors of the vitamin D receptor (VDR): qHTS | VDR-SRC2-3 peptide fluorescence polarization, 2 h | Potency, µM, usual class: inhibitors | actives 0.93% (n = 400,000)
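Fluorescence polarization assay measuring small-molecule disruption of VDR binding to the coregulator peptide SRC2-3. Compounds were pin-transferred (23 nl) into the reagent mix and incubated 2 h at room temperature before reading.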
PLK1 PBD block – qHTS for Inhibitors of PLK1-PDB (polo-like kinase 1 - polo-box domain): Primary Screen | Plk1 PBD binding of FITC phosphopeptide, fluorescence polarization | Potency, µM, actives largely listed as inhibitors | actives 2.8% (n = 360,000) | AID 720504, 2013; note: series mostly up to about 57 µM; nearly all actives have a fitted effect of over 65% in size
Target sequence (P53350 whole entry, looked up, the tested form may be a part): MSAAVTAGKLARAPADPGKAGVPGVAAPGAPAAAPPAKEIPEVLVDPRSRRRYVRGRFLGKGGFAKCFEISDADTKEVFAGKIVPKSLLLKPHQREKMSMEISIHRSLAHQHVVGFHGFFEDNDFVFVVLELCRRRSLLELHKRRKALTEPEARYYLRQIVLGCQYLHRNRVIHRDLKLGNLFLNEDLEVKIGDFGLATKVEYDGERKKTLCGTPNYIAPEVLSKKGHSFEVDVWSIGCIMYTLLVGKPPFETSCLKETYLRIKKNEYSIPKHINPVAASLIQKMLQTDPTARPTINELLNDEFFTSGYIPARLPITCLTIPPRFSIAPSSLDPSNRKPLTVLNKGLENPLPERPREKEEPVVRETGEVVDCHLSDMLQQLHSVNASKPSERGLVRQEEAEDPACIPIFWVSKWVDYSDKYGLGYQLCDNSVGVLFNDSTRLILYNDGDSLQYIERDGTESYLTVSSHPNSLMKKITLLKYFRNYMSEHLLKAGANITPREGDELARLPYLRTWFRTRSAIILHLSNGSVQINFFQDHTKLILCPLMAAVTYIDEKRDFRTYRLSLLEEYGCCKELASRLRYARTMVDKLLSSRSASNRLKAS
Mm-Cpn inhibitor – Inhibitors of TCP-1 ring complex (TRiC) of Methanococcus maripaludis (MmCpn): qHTS; Potency, µM (series often up to 76.9 µM), usual class: inhibitors; purified Mm-Cpn ATPase, ADP Transcreener TR-FRET; actives 0.031% (n = 330,000); Chaperonin Mm-Cpn (Methanococcus maripaludis); note: nearly all actives have a fitted effect of over 80% in size
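Inhibition of chaperonin ATP hydrolysis is measured as reduced ADP production, detected by competitive TR-FRET in which signal falls with ADP. Final enzyme 25 nM and ATP 10 uM, reacted 30 min at 37°C.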
Sfp inh – qHTS Assay for Inhibitors of Bacillus subtilis Sfp phosphopantetheinyl transferase (PPTase). 4'-phosphopantetheinyl transferase ffp (Bacillus subtilis), Q9F4F7. actives 3.5% (n = 310,000). Biochemical Sfp PPTase activity, qHTS. AID 1490, 2009. Potency, µM, hits mostly inhibitors;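 note: the enzyme is Sfp with the accession as filed and its product quenches rhodamine fluorescence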
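With Hepes-Na pH 7.6 buffer containing 10 mM MgCl2, Sfp (15 nM) modified BHQ-2-YbbR (12.5 uM) using rhodamine-CoA (5 uM). Two reads 30 minutes apart at 525/598 nm yielded each well's rate.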
G9a block – qHTS Assay for Inhibitors of Histone Lysine Methyltransferase G9a; Potency, µM (titrated, usually from 102 µM), usual class: inhibitors; actives 8.8% (n = 350,000); AID 504332, 2011; G9a H3K9 monomethylation, AlphaScreen, 2 h; note: nearly all actives have a fitted effect of over 75% in size
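Quantitative HTS format: methyltransferase activity on a biotin-tagged H3K9 peptide is measured by AlphaScreen, using a rabbit anti-monomethyl-H3K9 antibody with streptavidin donor and anti-IgG acceptor beads. Final levels are 20 nM enzyme, 500 nM peptide, 20 uM SAM; 2 h RT.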
CCT chaperon mod – High-Throughput Screening for Modulators of Cytosolic Chaperonin Activity. purified chaperonin ATPase assay, HTRF ADP detection, 30 min. activity change, % (concentration not given with the values), hits read low. actives 0.3% (n = 360,000); in the data active = activity change below about -30%
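ATPase activity: ADP formed was measured by HTRF Transcreener (665/615 nm ratio) after 30 min at 37 deg C with 10 uM ATP. Compounds screened at one 76 uM concentration against 40 or 20 nM TRiC in Tris pH 7.4/KCl/MgCl2/DTT buffer.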
Numbers stand for hits; . = inactive; ? = inconclusive; / = not tested or not shown; [ ] = dose if it differs, or a comment. The list is not random: actives were taken first. Their share in the collection is about 10%. Unless noted, calls come from the whole dose curve; as a rule, active = well fitted curve in the direction sought with a large enough effect; inconclusive = small, poorly fitted or top-dose-only effect, or another doubt; inactive = no such curve, though single readings can be large; an effect the other way counts as inactive or inconclusive.

SMILES	VDR inhibitor	PLK1 PBD block	Mm-Cpn inhibitor	Sfp inh	G9a block	CCT chaperon mod
CCOc1ccccc1NC1=C(OC)C(=O)C(Nc2ccccc2OCC)=C(OC)C1=O	.	.	/	/	/	.
O=C(O)CCCCN1C(=O)/C(=C\c2ccc(OCc3ccccc3)c(OCc3ccccc3)c2)SC1=S	.	?	.	.	.	.
CC(=O)Nc1ccc(N=NN2CCOCC2)cc1	?	.	.	.	8.9µM	.
CCCNC(=O)NNC(=O)c1ccc(F)cc1	?	24µM	.	.	.	.
N#CC1c2ccccc2C=CN1C(=O)N(c1ccccc1)c1ccccc1 (configuration not stated)	70.8µM	.	/	/	/	.
COc1cccc(-c2cn3c(n2)sc2cc(C(=O)NC4CCCCCC4)ccc23)c1	.	/	/	/	.	/
CCOC(=O)c1ccc2c(c1)N(Cc1cccc(C(F)(F)F)c1)C(=O)c1ccccc1S2(=O)=O	.	/	/	/	.	/
C=CCNC(=O)c1ccc2c(c1)N(CC)C(=O)c1ccccc1S2	.	.	.	.	.	.
Nn1cnnc1N/N=C/c1cccc(Cl)c1Cl	?	.	.	?	?	.
COc1ccc(NC(=O)CCc2c(C)nc3c(-c4ccccc4)c(C)nn3c2C)cc1Cl	.	/	/	/	.	/
S=C(Nc1ccccc1)Nc1ccc2cn[nH]c2c1	.	?	.	.	/	.
COC(=O)[C@H](COC(C)(C)C)NC(=O)O[C@@H]1C(=O)c2cc(Br)ccc2O[C@H]1c1cccc(OC)c1	.	/	/	.	/	/
COc1cccc(C=NNc2nnc(NN=Cc3cccc(OC)c3OC)c3ccccc23)c1OC	.	.	/	/	/	.
Cc1nn(-c2ccccc2)c(=S)n1-c1ccccc1	.	.	.	.	.[12.7 µM]	.
O=S(=O)(N/N=C/c1cccnc1)c1ccc(Cl)c(Cl)c1	?	13.4µM	.	.	17.8µM	.
O=C(O)CSc1ncnc2c1sc1nc(-c3ccccc3)c3c(c12)CCC3	.	29.9µM	.	.	39.8µM	.
CC(=Cc1ccccc1)C(=O)c1ccccc1	/	.	/	/	/	.
c1ccc(C[n+]2c(-c3ccccc3)csc2Nc2ccccc2)cc1	.	.	.	.	11.2µM	.
c1ccc(-c2nnc(-c3ccccn3)c(-c3ccccn3)n2)nc1	.	?	.	?	?	.
CN1CCN(C(=O)c2cnn(-c3cccc(Cl)c3)c2C2CCN(C(=O)OC(C)(C)C)CC2)CC1	.	/	/	/	.	/
Cc1ccc(N2C(=O)C3CCCN3C2=S)c(C)c1 (configuration not stated)	.	?	.	/	.[12.7 µM]	.
COC(=O)c1ccc2c(=O)n(CCCCCC(=O)N3CCN(c4ccc(OC)cc4)CC3)c(=O)[nH]c2c1	.	/	/	/	.	/
Cc1ccc(N2C(=O)C3C4C=CC(CNC(=S)N5CCN(c6ccccc6)CC5)(O4)C3C2=O)cc1 (configuration not stated)	.	.	.	12.6µM	2.24µM	.
O=C(CSc1nc2ccccc2[nH]1)N/N=C/c1ccncc1	.	.	.	.	.	.
O=C(Nc1ccc2nc3n(c(=O)c2c1)CCCCC3)c1c(F)ccc([N+](=O)[O-])c1F	?	23.8µM	.	.	/	.
SMILES	VDR inhibitor	PLK1 PBD block	Mm-Cpn inhibitor	Sfp inh	G9a block	CCT chaperon mod
COc1cc(OC)c(CN2CCN(c3ccc(F)cc3)CC2)cc1Br	.	.	.	?	35µM	.
Cc1cccc(NC(=O)CCc2c(C)nc3nc(CNC(=O)c4cccc(F)c4)nn3c2C)c1	.	/	/	/	.	/
Cc1ccc(C(=O)C2=C(O)C(=O)N(Cc3ccco3)C2c2cccc(Cl)c2)o1 (configuration not stated)	?	.	.	.	39.8µM	.
O=S(=O)(O)c1cc(O)c2c(O)c(N=Nc3cc(Cl)ccc3O)c(S(=O)(=O)O)cc2c1	?	24µM	.	?	10µM	.
CCOC(=O)C1Nc2ccccc2C2C(O)C(O)CC12 (configuration not stated)	.	38µM	/	/	/	.
COc1cccc(OC)c1OCC(O)CN1CCN(c2ccccc2F)CC1 (configuration not stated)	.	.	.	.	.[2.33 µM]	.
Cc1ccc(N(CCC#N)C(=O)COC(=O)C2CCN(S(=O)(=O)c3ccc4c(c3)OCCO4)CC2)cc1	.	.	.	/	32µM	.
CC(C)C[C@@H](CC(=O)N[C@@H](CCCN)CC(=O)N[C@@H]1CCCC[C@H]1C(=O)N[C@H](CC(=O)N[C@@H](CCC(=O)O)CC(=O)O)CC(C)C)NC(=O)[C@@H]1CCCC[C@H]1N	.	/	/	.	/	/
Cc1ccc(NC(=O)CC2Nc3ccccc3NC2=O)cc1C (configuration not stated)	.	/	/	/	?	/
CC(=O)C1=C(O)C(=O)N(Cc2ccccc2)C1c1cccs1 (configuration not stated)	.	.	.	.	44.7µM	.
CCOC(=O)c1[nH]c2ccccc2c1NC(=O)c1ccc(OC(C)C)cc1	.	/	/	/	?	/
CCOC(=S)SCC(=O)Nc1nccs1	.	.	.	71µM	?	.
Cc1ccc(NC(=O)[C@H](NC(=O)[C@@H]2Cc3ccccc3CN2)c2ccccc2)c(C)c1	.	.	.	.	/	.
O=C1c2cc(S(=O)(=O)N3CCOCC3)ccc2-c2ccc(S(=O)(=O)N3CCOCC3)cc21	.	/	/	/	/	/
CN1CCc2c(sc3c2C(=O)NC(c2cccc(OC(=O)c4cccs4)c2)N3)C1 (configuration not stated)	?	.	.	.	39.8µM	.
O=c1c(O)cc(C2Oc3cc(O)cc(O)c3CC2O)cc2c(C3Oc4cc(O)cc(O)c4CC3O)cc(O)c(O)c12 (configuration not stated)	3.55µM	/	/	7.08µM	/	/
COc1ccccc1NC(=O)c1sc2nc(-c3ccco3)ccc2c1N	.	?	.	.	2.51µM	.
O=C(N/N=C/c1ccccn1)c1ccc([N+](=O)[O-])cc1	.	.	.	.	.	.
CCC(NC(=O)Nc1ccc(O)cc1)(C(F)(F)F)C(F)(F)F	.	.	.	?	?	.
COc1ccc(-n2c(=O)c3ccccc3n(CC(=O)NCCc3ccccc3)c2=O)c(OC)c1	.	/	/	/	.	/
O=C(c1ccc([N+](=O)[O-])cc1)N1CCN(Cc2ccccc2)CC1	.	.	.	.	.	.
COc1cc(CN2CCc3ccccc3C2)cc([N+](=O)[O-])c1O	.	.	.	?	8.9µM	.
Cn1c(/C(C#N)=C/c2ccccc2Br)nc2ccccc21	?	/	/	/	0.398µM	/
O=C1C(Cc2ccccc2)Nc2ncnc(N3CCc4ccccc4C3)c2N1Cc1ccccc1 (configuration not stated)	.	42µM	.	/	/	.
CSc1nn(CCc2ccncc2)c(=S)s1	.	.	.	50µM	.[12.7 µM]	.
